Assay results published in paper PMC7819943, “Rice protein-binding microarrays: a tool to detect cis-acting elements near promoter regions in rice”.
Over roughly 68,000 sequences, “fluorescence intensity (a.u.)” has its median near 9,100; the highest 2% begin near 16,000. This excerpt belongs to a sample that is enriched for the highest values.

target: OsWRKY34 (Oryza sativa, UniProt Q0JBA9 1-250); test: protein-binding microarray (RPBM); PBS, 2% BSA, 51.3 ng/ul salmon testes DNA, 50 uM zinc acetate, 200 nM TF, 25 C, 1 h; high values mean tight binding; details: protein: recombinant; tags: N-terminal polyhistidine and DsRed monomer fusion (pET32a); label: CyDye5-dUTP incorporated in the synthesized complementary strand; 3' TTTTT single-stranded linker to array surface; dsDNA, one strand shown
In short: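 In PBS with 2% BSA, salmon testes DNA and 50 µM zinc acetate, 200 nM protein was incubated on a custom Agilent array at 25 °C for 1 h and then washed off. The array had been made double-stranded by primer extension with Cy5-dUTP and blocked with 2% BSA. The proteins were transcription factors fused N-terminally to polyhistidine and DsRed, expressed in E. coli BL21-CodonPlus and purified on Ni–NTA. The binding signal is per-feature fluorescence intensity (arbitrary units) from an Axon 4000B scanner.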

Chain of OsWRKY34 (Q0JBA9 entry or part of it): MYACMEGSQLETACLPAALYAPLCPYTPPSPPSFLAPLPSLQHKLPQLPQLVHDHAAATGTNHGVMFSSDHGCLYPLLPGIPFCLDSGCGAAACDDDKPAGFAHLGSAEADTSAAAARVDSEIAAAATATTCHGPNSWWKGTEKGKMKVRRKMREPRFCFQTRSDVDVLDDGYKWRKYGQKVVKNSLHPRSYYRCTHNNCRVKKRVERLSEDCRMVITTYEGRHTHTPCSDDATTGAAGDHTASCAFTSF

| Sequence | binding signal |
| --- | --- |
| GGGGCGGAGATCTGGGAGGAGGAGGAGGAGGTGGTGGTGGCGGAGTCACCTAGTGCAG | 14500 fluorescence intensity (a.u.) |
| GGAGGAGGCTGGTAGGGGAGGCGGGAGTCCGGCGGCGAGGCGGAGTCACCTAGTGCAG | 8640 fluorescence intensity (a.u.) |
| CCCCATTCACTTCCACAGACAAGTAGCATCACCTTTCAGTCGGAGTCACCTAGTGCAG | 8710 fluorescence intensity (a.u.) |
| TTGACACCGTTGACTTTTTAGCACATGTTTGACCGTTCGTCGGAGTCACCTAGTGCAG | 35800 fluorescence intensity (a.u.) |
| GCCGCCGCCGCCGCCCGCGCCGATCCCCATCCATCCCGCACGGAGTCACCTAGTGCAG | 8970 fluorescence intensity (a.u.) |
| ATCTCCGGCGTTTTTCAACCGTATGGCAATGATCATCCTTCGGAGTCACCTAGTGCAG | 11100 fluorescence intensity (a.u.) |
| ATCTCCAAAATCAGTTTAACATCGCCTAATCCACGTCGGTCGGAGTCACCTAGTGCAG | 8820 fluorescence intensity (a.u.) |
| GTGCGTGGGGCGAAGGGAGGGGAAGAAGAAGAAGGAGAAGCGGAGTCACCTAGTGCAG | 8080 fluorescence intensity (a.u.) |
| CTCTACTTCTAATATTCCTTATTTTTTTAATTCCGAATTTCGGAGTCACCTAGTGCAG | 8800 fluorescence intensity (a.u.) |
| CGGAGATCTTCAGAAACGAGTTATTTTTCCTCGCAAAACGCGGAGTCACCTAGTGCAG | 8690 fluorescence intensity (a.u.) |
| CTTCCAGGCAGTTGTTCTGTATCCTCTTCTTGTTGCAACACGGAGTCACCTAGTGCAG | 8920 fluorescence intensity (a.u.) |
| GCGGTGGAGGGCCGGCGGAGAGGGGAGCAGCGGTGGAGGGCGGAGTCACCTAGTGCAG | 11000 fluorescence intensity (a.u.) |
| CAAGATGGGTCGGGTTGGGTGGGGTTACTCGCACTAGCACCGGAGTCACCTAGTGCAG | 22300 fluorescence intensity (a.u.) |
| CTCTCTAACTGCAGATTTCCCTCCCCTTTCAACGCGCGCGCGGAGTCACCTAGTGCAG | 8110 fluorescence intensity (a.u.) |
| CATGTGTGGTGAGCATATTTGTTTGTACTGTTGTATTTTACGGAGTCACCTAGTGCAG | 9560 fluorescence intensity (a.u.) |
| GGAGAAAAAGGGGAGGGAGGGAGATGATGACGTGTAGGGGCGGAGTCACCTAGTGCAG | 8550 fluorescence intensity (a.u.) |
| TTAAACGGTCATTCTTGTGTTTTTCCTGTATTTTCTAATCCGGAGTCACCTAGTGCAG | 9220 fluorescence intensity (a.u.) |
| ATCCTCACGTAATATACACCTTCGTACCATAATATAATAACGGAGTCACCTAGTGCAG | 8250 fluorescence intensity (a.u.) |
| GCCGTTGACTTTTTTAAACATGTTTGACCGTTCGTCTTATCGGAGTCACCTAGTGCAG | 45200 fluorescence intensity (a.u.) |
| TTAAAACTGAAATTATCGTATGTGCCTTGTCGCCGTGATTCGGAGTCACCTAGTGCAG | 8090 fluorescence intensity (a.u.) |
| CATATTATAAGTCGTTTTGACTTTTTTTTCTTAGTCAATCCGGAGTCACCTAGTGCAG | 12100 fluorescence intensity (a.u.) |
| GCTCGGTGTGGCGATCTCACAGCCGCATATCGCATTTCACCGGAGTCACCTAGTGCAG | 8680 fluorescence intensity (a.u.) |
| TGATGTCTTATCTCGGGTCTCATCTTTTCGCTTATGCTTACGGAGTCACCTAGTGCAG | 8990 fluorescence intensity (a.u.) |

| Sequence | binding signal |
| --- | --- |
| ACTTGTTTTACGTTCGGCTAATTAGCTGTTTGACCGTTTCCGGAGTCACCTAGTGCAG | 15300 fluorescence intensity (a.u.) |
| AACGATGACGACGTGTGCGCGCTGTTGTTTTTTTGTCCCACGGAGTCACCTAGTGCAG | 19700 fluorescence intensity (a.u.) |
| GACAACCTGGAGCCCGACGACGACGAGGGGATGGGGAGGGCGGAGTCACCTAGTGCAG | 8810 fluorescence intensity (a.u.) |
| TCCTCCTTTCTCGCTCTCGCTCTGTCCGATCGGAGCCATGCGGAGTCACCTAGTGCAG | 8490 fluorescence intensity (a.u.) |
| GTTACCGAAGTTTTACTTTATACCATATGTACTCTATCTACGGAGTCACCTAGTGCAG | 8060 fluorescence intensity (a.u.) |
| GGGTGGAGGAGGGGACTTCGGGAGGGCGGTGGCGAGGGCGCGGAGTCACCTAGTGCAG | 16400 fluorescence intensity (a.u.) |
| GTTGACTCGCACTTTTTGTAATTATGTGTTACATGGTTTCCGGAGTCACCTAGTGCAG | 8810 fluorescence intensity (a.u.) |
| GGGTAGGAGGAGGTAATTGAGAGGTAATTCCTCCTTTAATCGGAGTCACCTAGTGCAG | 9220 fluorescence intensity (a.u.) |
| ACGCCCGCTTGATCCGCCTGCTGCGCGCGCGCGAGTTTTTCGGAGTCACCTAGTGCAG | 9160 fluorescence intensity (a.u.) |
| TTCATTCATATGGTGTAACTTTTTGTCGCTGTAGGATCGCCGGAGTCACCTAGTGCAG | 8130 fluorescence intensity (a.u.) |
| TTTCTTTTGCATTTTCCCTGTTCCATATCGTTTTTTTCTCCGGAGTCACCTAGTGCAG | 8560 fluorescence intensity (a.u.) |
| CCGCGGGCTTGGCTTGGCTGGCACCCTCTCCTTCTCGTCTCGGAGTCACCTAGTGCAG | 10300 fluorescence intensity (a.u.) |
| GTGTAGATTGATTGGTTCTTGGTGGTGGTGGTGGTGGATCCGGAGTCACCTAGTGCAG | 22200 fluorescence intensity (a.u.) |
| ACTACATCCGCGCACCTGCTTTGCTCGTCGACGATTATAACGGAGTCACCTAGTGCAG | 12900 fluorescence intensity (a.u.) |
| GAGGCGGGTGGGCGAGCTCCGGCGGCGGCGGGGTGGCCTTCGGAGTCACCTAGTGCAG | 15800 fluorescence intensity (a.u.) |
| GTTCGTTCGCCCTGCTGCTTCTCCCGCCGCATCCATCCCGCGGAGTCACCTAGTGCAG | 9640 fluorescence intensity (a.u.) |
| TGGGGCTTCTGGTGTGCTCGGTGGTGTTCGCCGCGGCGGCCGGAGTCACCTAGTGCAG | 14200 fluorescence intensity (a.u.) |
| TTTCTTGGTTCCTGTGTCTAAGCCAGCTGTAAACTTACAACGGAGTCACCTAGTGCAG | 8450 fluorescence intensity (a.u.) |
| ATAAAACAAATGATCAAACGTTGAATAAAAAGTCAACGGCCGGAGTCACCTAGTGCAG | 11100 fluorescence intensity (a.u.) |
| CACCAACGCGTCCCCACCGTGTCGCCTCCTGATTGGTTGTCGGAGTCACCTAGTGCAG | 12100 fluorescence intensity (a.u.) |
| TTGTTCTTGCTGCATTTCTTCTTCTCGTTTTTTTTTCTTTCGGAGTCACCTAGTGCAG | 16900 fluorescence intensity (a.u.) |
| CCTGCCCGGTGTGCTGTGACTTGCCGTTATCGTCACCGTTCGGAGTCACCTAGTGCAG | 10200 fluorescence intensity (a.u.) |
